These results are taken from the supplement of paper PMC10646978.

Common to all, as to conditions: modulator concentration 10 µM
Assay [1] relates to RAW-Dual (murine macrophage reporter line). The experiment in a line: NF-kB reporter (SEAP) activity fold change vs agonist alone; higher = enhanced NF-kB activity. In a few lines: (§1)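 Compound reached 10 μM final in each well by pin transfer, onto RAW-Dual murine macrophage reporter cells seeded at 50 000 per well in 384-well plates. After 1 hour at 37 °C, the cells were stimulated overnight with a PRR agonist. SEAP in the supernatant was read with QUANTI-Blue at 620 nm absorbance for NF-κB, and Lucia luciferase was read with QUANTI-Luc luminescence for IRF. Each signal was turned into fold change against the mean agonist-only control on the same plate, and two replicate plates were averaged with propagated errors.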

The test system is the same in assay [2]. The experiment in a line: IRF reporter (Lucia luciferase) activity fold change vs agonist alone; higher = enhanced IRF activity. In short, it runs like this:
as §1

Assay [3] shares this test system. The experiment in a line: viability score (confluency relative to resting cells, overnight) (fraction); higher = more viable, active = viable (0.7 or more). In short, it runs like this:
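Two confluency masks, generated with IncuCyte software over all imaged wells, were applied to IncuCyte images of RAW-Dual macrophages. The cells, in 384-well plates, had been exposed overnight to 10 μM final compound. The viability score is confluency as a fraction of resting cells, and a compound met the cutoff only with both masks above 70% of resting cells.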

Where [4] appears, read: agonist: CpG ODN 1826 0.5 ug/mL.

± gives the standard deviation.

`COc1ccccc1C(=O)Nc1cnc(N2CCN(c3ccccn3)CC2)nc1`: the NF-kB reporter in assay [1] (setting [4]) came out at 0.887 ± 0.038; in assay [1] (agonist: LPS 0.1 ug/mL), 1.02 ± 0.12; in assay [1] (agonist: MPLA […]) it was 1.2 ± 0.066. Besides, the IRF reporter was 0.913 ± 0.086 in assay [2] (agonist: 3'3'-cGAMP 10 ug/mL), 0.991 ± 0.21 in assay [2] (agonist: LPS 0.1 ug/mL) and 1.12 ± 0.43 in assay [2] (agonist: MPLA […]). For the same molecule, the viability score in assay [3] is 0.877 (active).
`Cc1c(C(=O)OC(C)C)sc(NC(=O)C(C)(C)C)c1C(=O)OC(C)C`: the figures for the NF-kB reporter in assay [1] (setting [4]), in assay [1] (agonist: LPS 0.1 ug/mL) and in assay [1] (agonist: MPLA […]) were 0.823 ± 0.081, 0.908 ± 0.044 and 1.09 ± 0.099, respectively. Moreover, the IRF reporter stood at 1 ± 0.06 in assay [2] (agonist: 3'3'-cGAMP 10 ug/mL), 1.56 ± 0.095 in assay [2] (agonist: LPS 0.1 ug/mL) and 1.77 ± 0.16 in assay [2] (agonist: MPLA […]). Moreover, the viability score in assay [3] is 0.985 (active).
As for `CCCC(=O)OCOC(=O)C1=C(C)NC(C)=C(C(=O)OC)C1c1cccc(Cl)c1Cl` (stereo unspecified), the results for the NF-kB reporter in assay [1] (setting [4]), in assay [1] (agonist: LPS 0.1 ug/mL) and in assay [1] (agonist: MPLA […]) were 0.752 ± 0.068, 0.888 ± 0.064 and 1.07 ± 0.11, respectively. Moreover, the IRF reporter in assay [2] (agonist: 3'3'-cGAMP 10 ug/mL) was 0.995 ± 0.048; in assay [2] (agonist: LPS 0.1 ug/mL), 1.18 ± 0.14; in assay [2] (agonist: MPLA […]) it was 1.16 ± 0.16. In assay [3], the viability score is 1 (active).
`CCc1c(C)[nH]c2c1C(=O)C(CN1CCOCC1)CC2` (stereo unspecified) [Prestw-1035]: the NF-kB reporter in assay [1] (setting [4]) came out at 1.2 ± 0.1; in assay [1] (agonist: LPS 0.1 ug/mL) it was 0.92 ± 0.07; in assay [1] (agonist: MPLA […]), 0.934 ± 0.027. The IRF reporter amounted to 1.03 ± 0.04 in assay [2] (agonist: 3'3'-cGAMP 10 ug/mL), 0.925 ± 0.049 in assay [2] (agonist: LPS 0.1 ug/mL) and 0.959 ± 0.11 in assay [2] (agonist: MPLA […]). In assay [3], the viability score was 1 (active).
Regarding `Cc1ccc(C=Nc2ccc(-c3ccc(N=Cc4ccc(C)o4)c(C)c3)cc2C)o1`, the values for the NF-kB reporter in assay [1] (setting [4]), in assay [1] (agonist: LPS 0.1 ug/mL) and in assay [1] (agonist: MPLA […]) were 0.837 ± 0.066, 0.984 ± 0.087 and 1.01 ± 0.053, respectively. Moreover, the values for the IRF reporter in assay [2] (agonist: 3'3'-cGAMP 10 ug/mL), in assay [2] (agonist: LPS 0.1 ug/mL) and in assay [2] (agonist: MPLA […]) were 0.773 ± 0.097, 0.929 ± 0.041 and 0.894 ± 0.075, respectively. In addition, the viability score in assay [3] is 0.991 (active).
As to `CCOc1nc2cccc(C(=O)OC(C)OC(=O)OC3CCCCC3)c2n1Cc1ccc(-c2ccccc2-c2nnn[nH]2)cc1` (stereo unspecified), the results for the NF-kB reporter in assay [1] (setting [4]), in assay [1] (agonist: LPS 0.1 ug/mL) and in assay [1] (agonist: MPLA […]) were 0.672 ± 0.089, 0.762 ± 0.062 and 0.976 ± 0.092, respectively. Moreover, the IRF reporter in assay [2] (agonist: 3'3'-cGAMP 10 ug/mL) is 1.1 ± 0.051; in assay [2] (agonist: LPS 0.1 ug/mL), 1.31 ± 0.089; in assay [2] (agonist: MPLA […]), 1.47 ± 0.13. Moreover, the viability score in assay [3] is 1.02 (active).
Consider `O=C(NCC(O)Cn1ccccc1=O)c1ccc(Cl)s1` (stereo unspecified), for which the NF-kB reporter came to 0.94 ± 0.1 in assay [1] (setting [4]), 0.869 ± 0.087 in assay [1] (agonist: LPS 0.1 ug/mL) and 1.01 ± 0.087 in assay [1] (agonist: MPLA […]). Besides, the IRF reporter was 1.02 ± 0.047 in assay [2] (agonist: 3'3'-cGAMP 10 ug/mL), 1.41 ± 0.09 in assay [2] (agonist: LPS 0.1 ug/mL) and 1.46 ± 0.12 in assay [2] (agonist: MPLA […]). For the same molecule, the viability score in assay [3] is 1 (active).
As to `Cc1ccc(NS(=O)(=O)c2cc3c4c(cccc4c2)C(=O)NC3=O)cc1C`, the NF-kB reporter in assay [1] (setting [4]) came to 0.535 ± 0.034; in assay [1] (agonist: LPS 0.1 ug/mL), 0.381 ± 0.03; in assay [1] (agonist: MPLA […]) it was 0.875 ± 0.025. Moreover, the IRF reporter is 0.532 ± 0.033 in assay [2] (agonist: 3'3'-cGAMP 10 ug/mL), 0.908 ± 0.092 in assay [2] (agonist: LPS 0.1 ug/mL) and 0.815 ± 0.14 in assay [2] (agonist: MPLA […]). Moreover, in assay [3], the viability score was 0.802 (active).
In the case of `CCn1cc(C(=O)NN)c(=O)c2cc(F)c(N3CCCCCC3)cc21`, the NF-kB reporter in assay [1] (setting [4]) is 0.966 ± 0.076; in assay [1] (agonist: LPS 0.1 ug/mL), 0.98 ± 0.091; in assay [1] (agonist: MPLA […]), 0.979 ± 0.12. Besides, the IRF reporter in assay [2] (agonist: 3'3'-cGAMP 10 ug/mL) was 0.965 ± 0.035; in assay [2] (agonist: LPS 0.1 ug/mL) it was 1.29 ± 0.11; in assay [2] (agonist: MPLA […]), 1.19 ± 0.12. In addition, in assay [3], the viability score is 1.01 (active).
Regarding `Cl.Fc1ccc(C2CCNCC2COc2ccc3c(c2)OCO3)cc1` (stereo unspecified), the NF-kB reporter in assay [1] (setting [4]) is 0.829 ± 0.23; in assay [1] (agonist: LPS 0.1 ug/mL), 0.938 ± 0.089; in assay [1] (agonist: MPLA […]) it was 0.918 ± 0.058. Also, the results for the IRF reporter in assay [2] (agonist: 3'3'-cGAMP 10 ug/mL), in assay [2] (agonist: LPS 0.1 ug/mL) and in assay [2] (agonist: MPLA […]) were 0.916 ± 0.041, 1.05 ± 0.18 and 1.07 ± 0.15, respectively. In addition, the viability score in assay [3] was 0.968 (active).
Consider `CC(C)Oc1cccc(C(=O)NC(=S)N2CCN(c3ccc([N+](=O)[O-])cc3)CC2)c1`, for which the results for the NF-kB reporter in assay [1] (setting [4]), in assay [1] (agonist: LPS 0.1 ug/mL) and in assay [1] (agonist: MPLA […]) were 0.83 ± 0.064, 0.943 ± 0.053 and 1.09 ± 0.1, respectively. For the same molecule, the IRF reporter in assay [2] (agonist: 3'3'-cGAMP 10 ug/mL) was 0.829 ± 0.038; in assay [2] (agonist: LPS 0.1 ug/mL), 1.19 ± 0.089; in assay [2] (agonist: MPLA […]) it was 1.34 ± 0.15. For the same molecule, in assay [3], the viability score is 1.02 (active).
For `NC(=O)c1ccc(N2CCOCC2)c([N+](=O)[O-])c1`, the NF-kB reporter in assay [1] (setting [4]) was determined as 1.04 ± 0.087; in assay [1] (agonist: LPS 0.1 ug/mL), 1 ± 0.089; in assay [1] (agonist: MPLA […]), 0.935 ± 0.026. Besides, the IRF reporter was 0.984 ± 0.067 in assay [2] (agonist: 3'3'-cGAMP 10 ug/mL), 1.02 ± 0.05 in assay [2] (agonist: LPS 0.1 ug/mL) and 1.01 ± 0.1 in assay [2] (agonist: MPLA […]). Further, in assay [3], the viability score is 0.993 (active).
As for `N[C@@H](CSCCCO)C(=O)O`, the values for the NF-kB reporter in assay [1] (setting [4]), in assay [1] (agonist: LPS 0.1 ug/mL) and in assay [1] (agonist: MPLA […]) were 0.987 ± 0.073, 1.01 ± 0.051 and 0.937 ± 0.033, respectively. Moreover, the IRF reporter turned out to be 0.922 ± 0.077 in assay [2] (agonist: 3'3'-cGAMP 10 ug/mL), 0.995 ± 0.047 in assay [2] (agonist: LPS 0.1 ug/mL) and 0.971 ± 0.089 in assay [2] (agonist: MPLA […]). The viability score in assay [3] is 1 (active).
